Screening data as filed in PubChem.
miR-122 inh: miR-122 sensor activation; activation, % at 12.5 µM; Huh7 psiCHECK-miR122 Renilla luciferase sensor, 48 h; hit rate 0.14% among 340,000;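 active = mean activation of 30% or more, with every replicate also reaching 30%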;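 note: 0% = median of neutral control wells and 100% = median of positive control wells; higher luciferase signal means stronger suppression of miR-122 activity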
The depositor's hits bear a star. This excerpt belongs to a sample that is enriched for hits.

SMILES	miR-122 inh
CO[C@@H]1CN(C)C(=O)c2cc(NC(C)=O)ccc2OC[C@@H](C)N(C(=O)CN(C)C)C[C@@H]1C	0
C[C@H](CO)N1C[C@H](C)[C@H](CN(C)S(C)(=O)=O)Oc2cc(-c3ccccc3F)ccc2S1(=O)=O	7
C[C@H]1CN([C@@H](C)CO)S(=O)(=O)c2ccc(-c3cccc(C#N)c3)cc2O[C@@H]1CN(C)C(=O)c1ccccc1	-2
COCC(=O)N(C)C[C@@H]1Oc2cc(C#CC3CC3)ccc2S(=O)(=O)N([C@@H](C)CO)C[C@H]1C	-1
O=C(NC(Nc1ncc(S(=O)(=O)c2ccc([N+](=O)[O-])cc2)s1)(C(F)(F)F)C(F)(F)F)c1ccc(Cl)cc1	44*
Cc1ccc(S(=O)(=O)N/N=C/c2ccc(OCC(=O)Nc3ccccc3Cl)cc2)cc1	-219
COCC#Cc1ccc2c(c1)O[C@@H](CN(C)C(=O)C1CCCCC1)[C@H](C)CN([C@@H](C)CO)S2(=O)=O	-10
C[C@@H]1CN([C@@H](C)CO)C(=O)c2cccc(NC(=O)c3ccc(-c4nccs4)cc3)c2O[C@@H]1CN(C)Cc1ccc(C(=O)Nc2ccccc2N)cc1	-213
COc1cccc(C#Cc2ccc3c(c2)O[C@@H](CN(C)C(=O)CN2CCOCC2)[C@@H](C)CN([C@@H](C)CO)S3(=O)=O)c1	0
C[C@@H](O)C#Cc1ccc2c(c1)O[C@H](CN(C)C(=O)Cc1ccccn1)[C@@H](C)CN([C@@H](C)CO)S2(=O)=O	-4
Cc1ccc(-c2cnc3c(c2)C(=O)N([C@H](C)CO)C[C@@H](C)[C@H](CN(C)CC2CCCCC2)O3)cc1	32*
C[C@H]1CN([C@@H](C)CO)C(=O)c2cc(-c3cccnc3)cnc2O[C@H]1CN(C)C(=O)Nc1ccc(F)cc1	6
C[C@H](CO)N1C[C@H](C)[C@@H](CN(C)C(=O)Nc2ccc3c(c2)OCO3)Oc2cc(C#Cc3ccccc3)ccc2S1(=O)=O	-17
CC(=O)N(C)C[C@@H]1Oc2cc(C#C[C@@H](C)O)ccc2S(=O)(=O)N([C@H](C)CO)C[C@H]1C	8
COc1ccccc1S(=O)(=O)N(C)C[C@@H]1Oc2ncc(-c3ccc(C)cc3)cc2C(=O)N([C@H](C)CO)C[C@H]1C	8
CO[C@H]1CN(C)C(=O)c2cc(NC(=O)c3ccc(F)cc3)ccc2OC[C@H](C)N(C)C[C@@H]1C	-1
C[C@@H]1CN([C@H](C)CO)S(=O)(=O)c2ccc(-c3cccc(C(=O)N(C)C)c3)cc2O[C@H]1CN(C)C(=O)Nc1ccccc1	-13
C[C@@H]1CN([C@H](C)CO)S(=O)(=O)c2ccc(C3=CCCC3)cc2O[C@@H]1CN(C)C(=O)C1CCOCC1	34*
C[C@H](CO)N1C[C@H](C)[C@H](CN(C)C(=O)Cc2ccccn2)Oc2ncc(-c3cccc(C(=O)N(C)C)c3)cc2C1=O	-5
C[C@@H]1CN([C@H](C)CO)S(=O)(=O)c2ccc(C3=CCCCC3)cc2O[C@@H]1CN(C)C(=O)Nc1ccc2c(c1)OCO2	32*
C[C@@H]1CN([C@@H](C)CO)S(=O)(=O)c2ccc(Br)cc2O[C@H]1CN(C)Cc1cccc(F)c1	7
CCCC#Cc1ccc2c(c1)O[C@@H](CN(C)C(=O)CC)[C@H](C)CN([C@@H](C)CO)S2(=O)=O	-85
COc1cccc(C#Cc2ccc3c(c2)O[C@@H](CN(C)C(C)=O)[C@@H](C)CN([C@@H](C)CO)S3(=O)=O)c1	-4
O=C(c1cccnc1)N1C[C@H]2[C@@H](c3ccccc31)[C@H](CO)N2C(=O)Nc1ccccc1Cl	40*
CO[C@@H]1CN(C)C(=O)c2cc(NC(=O)C3CCOCC3)ccc2OC[C@H](C)N(C)C[C@@H]1C	-1
SMILES	miR-122 inh
C[C@H]1CN([C@@H](C)CO)S(=O)(=O)c2ccc(C3=CCCCC3)cc2O[C@H]1CN(C)C(=O)CC1CC1	7
C[C@H](CO)N1C[C@H](C)[C@@H](CN(C)Cc2ccncc2)Oc2ccc(NC(=O)Nc3cccc4ccccc34)cc2CC1=O	-98
CCCCOc1ccc(S(=O)(=O)Nc2ccc(NC(C)=O)cc2)cc1	-205
C[C@H](CO)N1C[C@H](C)[C@H](CN(C)C(=O)Nc2ccc3c(c2)OCO3)Oc2ncc(-c3ccccc3)cc2C1=O	1
Cc1ccccc1NC(=O)Nc1ccc2c(c1)C(=O)N(C)[C@@H]1CC[C@H](CC(=O)NCC3CC3)O[C@@H]1CO2	47*
CCCNC(=O)Nc1ccc2c(c1)OC[C@H](C)N(C)C[C@@H](C)[C@H](OC)CN(C)C2=O	-1
O=C(/C=C/Nc1cccc([N+](=O)[O-])c1)c1cccs1	-93
C[C@H](CO)N1C[C@H](C)[C@@H](CN(C)C(=O)Nc2cc(F)ccc2F)Oc2cc(-c3ccc(C#N)cc3)ccc2S1(=O)=O	-44
Cc1ccc(C(=O)OCn2ncc(Cl)c(Cl)c2=O)cc1	74*
CC(C)C#Cc1ccc2c(c1)O[C@H](CN(C)C(=O)c1ccncc1)[C@H](C)CN([C@@H](C)CO)S2(=O)=O	40*
CCCNC(=O)N(C)C[C@H]1Oc2cc(C#CCOC)ccc2S(=O)(=O)N([C@H](C)CO)C[C@H]1C	-10
